From PubChem BioAssay (NCI) come the findings set out here.

The panel holds about 83,000 compounds, 20% with a hit somewhere; the sample as a whole holds those more often.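 Testing used 96-well plates and a 48-hour single-concentration exposure. Example: -40 means 40% of the starting cells died.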 A number with no mark means an inactive call. Activity calls are given as the source filed them. How the source made its calls: active means growth percent below 10; inactive means the rest.

Test in all cases: NCI-60 one-dose screen, 48 h (100 = growth as untreated, 0 = no growth, -100 = all killed)
The test system of one assay is SK-MEL-2 melanoma. Particulars: 10 µM unless noted.
The next assay relates to EKVX NSCLC. Particulars: 10 µM unless noted.
The next assay has as its system SN12C renal. To be noted: 10 µM unless noted.
A further assay has as its system UO-31 renal. Particulars: 10 µM unless noted.
The next assay has as its system TK-10 renal. To be noted: 10 µM unless noted.
For the next assay, the system named is ACHN renal. Particulars: 10 µM unless noted.
A further assay concerns CAKI-1 renal. To be noted: 10 µM unless noted.
The test system of the next assay is A498 renal. To be noted: 10 µM unless noted.
The subject of another assay is CCRF-CEM leukemia. Particulars: 10 µM unless noted.
The subject of the next assay is MOLT-4 leukemia. To be noted: 10 µM unless noted.
Another assay deals with SR leukemia. Particulars: 10 µM unless noted.
A further assay relates to RPMI-8226 leukemia. Particulars: 10 µM unless noted.
In another assay the test system is OVCAR-8 ovarian. To be noted: 10 µM unless noted.
The test system of another assay is OVCAR-5 ovarian. Particulars: 10 µM unless noted.
The next assay relates to OVCAR-4 ovarian. Particulars: 10 µM.
Another assay concerns SK-OV-3 ovarian. To be noted: 10 µM unless noted.
A further assay deals with IGROV1 ovarian. Particulars: 10 µM unless noted.
For the next assay, the system named is OVCAR-3 ovarian. Particulars: 10 µM unless noted.
For a further assay, the system named is HS 578T breast. To be noted: 10 µM unless noted.
Another assay deals with NCI/ADR-RES ovarian. Particulars: 10 µM unless noted.

For `COc1cc(OC)cc(C(=O)Nc2cc(-c3cccnc3)nc(NCCCN3CCOCC3)n2)c1`, the growth was 84.1% with SK-MEL-2 melanoma; 103% with EKVX NSCLC; 86.4% in the assay on SN12C renal; 53.6% with UO-31 renal; 95.5% in the assay on TK-10 renal; 103% in the assay with ACHN renal. Also, the growth in the assay with CAKI-1 renal is 101%; with A498 renal it was 83.3%; in the assay on CCRF-CEM leukemia, 90.8%; with MOLT-4 leukemia, 82.3%; with SR leukemia, 57.9%; in the assay with RPMI-8226 leukemia, 79.1%. Besides, the growth with OVCAR-8 ovarian was 91.8%; in the assay with OVCAR-5 ovarian, 100%; with OVCAR-4 ovarian, 117%; in the assay with SK-OV-3 ovarian it was 93.9%; in the assay on IGROV1 ovarian, 97.4%; in the assay with OVCAR-3 ovarian, 105%. The growth in the assay on HS 578T breast is 69%; in the assay with NCI/ADR-RES ovarian, 95.4%.
In the case of `N#Cc1ccc(-c2ccc(COc3ccc(CC4SC(=O)NC4=O)cc3)cc2)cc1` (stereo not given), the growth in the assay with SK-MEL-2 melanoma was 56.9%; in the assay on EKVX NSCLC, 48%; in the assay on SN12C renal, 74.4%; in the assay with UO-31 renal it was 48.1%; in the assay with TK-10 renal it was 85.9%; in the assay with ACHN renal, 52.4%. The growth in the assay on CAKI-1 renal was 48.1%; in the assay on A498 renal, 99.7%; with CCRF-CEM leukemia, 61.5%; in the assay with MOLT-4 leukemia it was 37.8%; with SR leukemia, 45.1%; in the assay on RPMI-8226 leukemia, 48.5%. Further, the growth with OVCAR-8 ovarian was 58.3%; with OVCAR-5 ovarian it was 96.2%; in the assay on OVCAR-4 ovarian it was 40.8%; in the assay with SK-OV-3 ovarian, 69.9%; with IGROV1 ovarian it was 68.4%; in the assay with OVCAR-3 ovarian, 64.7%. Besides, the results for the growth in the assay with HS 578T breast and with NCI/ADR-RES ovarian were 72.5% and 37.8%, respectively.
As to `O=C1COCCN1c1ccc(NCc2cn(Cc3cccc4ccccc34)c3ccccc23)cc1`, the growth is 93.4% with SK-MEL-2 melanoma; 96.6% in the assay on EKVX NSCLC; 92.6% with SN12C renal; 58% in the assay on UO-31 renal; 44.4% in the assay with TK-10 renal; 91.4% in the assay with ACHN renal. Besides, the growth was 7.53% (active) in the assay with CAKI-1 renal; -39.1% (active) in the assay with A498 renal; 96.9% with CCRF-CEM leukemia; 92% in the assay with MOLT-4 leukemia; 74.5% with SR leukemia; 82.1% with RPMI-8226 leukemia. For the same molecule, the growth with OVCAR-8 ovarian was 83.4%; with OVCAR-5 ovarian it was 41.7%; in the assay with OVCAR-4 ovarian it was 69.8%; in the assay with SK-OV-3 ovarian, 62%; in the assay with IGROV1 ovarian, 27.2%; with OVCAR-3 ovarian, 87.9%. Also, the growth in the assay with HS 578T breast is 84.3%; with NCI/ADR-RES ovarian, 78.2%.
For `COC(=O)C(=Cc1ccccc1[N+](=O)[O-])C(=O)OC`, the growth is 73.5% with SK-MEL-2 melanoma; 51.4% in the assay on EKVX NSCLC; 51.1% in the assay on SN12C renal; 31.2% in the assay with UO-31 renal; 14.7% in the assay on TK-10 renal; 48.7% in the assay on ACHN renal. Besides, the growth in the assay with CAKI-1 renal was 31.2%; in the assay with A498 renal it was 69.1%; with CCRF-CEM leukemia, -1.09% (active); in the assay with MOLT-4 leukemia, 4.68% (active); in the assay on SR leukemia, -22.3% (active); in the assay on RPMI-8226 leukemia, -18.6% (active). Moreover, the growth is 49.8% in the assay with OVCAR-8 ovarian; 56.6% with OVCAR-5 ovarian; 21.6% with OVCAR-4 ovarian; 69.7% in the assay with SK-OV-3 ovarian; 37.9% in the assay with IGROV1 ovarian; -17.9% (active) in the assay on OVCAR-3 ovarian. Further, the growth was 34.5% in the assay with HS 578T breast and 21.9% with NCI/ADR-RES ovarian.
Regarding `O=C(CSc1nc2ccc([N+](=O)[O-])cc2[nH]1)Nc1ccc(F)c(Cl)c1`, the growth in the assay on SK-MEL-2 melanoma was -7.66% (active); in the assay with EKVX NSCLC it was 11.1%; with SN12C renal, 3.12% (active); with UO-31 renal, 3.59% (active); in the assay with TK-10 renal, 25.1%; in the assay on ACHN renal it was 16.9%. Further, the growth in the assay with CAKI-1 renal is 9.26% (active); with A498 renal it was -13.1% (active); in the assay with CCRF-CEM leukemia it was 19%; in the assay with MOLT-4 leukemia it was 5.63% (active); with SR leukemia, 5.97% (active); in the assay on RPMI-8226 leukemia, -22.3% (active). In addition, the growth with OVCAR-8 ovarian is 15.5%; in the assay with OVCAR-5 ovarian, 50.9%; with OVCAR-4 ovarian it was 2.64% (active); in the assay with SK-OV-3 ovarian it was 21.4%; in the assay with IGROV1 ovarian, 36.1%; in the assay with OVCAR-3 ovarian, 16.5%. The growth in the assay on HS 578T breast was 20.3%; in the assay on NCI/ADR-RES ovarian it was 22.4%.
Consider `COc1cc2c(c(Br)c1N)-c1cc(Br)c(N)cc1C2=O`, for which the growth in the assay on SK-MEL-2 melanoma is 108%; in the assay with EKVX NSCLC it was 34.8%; in the assay with SN12C renal, 39.9%; with UO-31 renal, 51.7%; in the assay with TK-10 renal, 27.2%; in the assay on ACHN renal, 57.6%. The growth with CAKI-1 renal is 74.3%; with A498 renal, 61.7%; in the assay with CCRF-CEM leukemia, 86%; with MOLT-4 leukemia, 97.2%; in the assay with SR leukemia, 47.2%; with RPMI-8226 leukemia, 85.9%. Besides, the growth with OVCAR-8 ovarian was 29.1%; in the assay on OVCAR-5 ovarian it was 16.3%; in the assay on OVCAR-4 ovarian, 22.2%; in the assay on SK-OV-3 ovarian, 74.5%; in the assay on IGROV1 ovarian, 31.9%; in the assay on OVCAR-3 ovarian, 83.4%. Also, the growth in the assay on HS 578T breast was 38.1%; in the assay on NCI/ADR-RES ovarian, 47.8%.
For the molecule `COc1ccc2nc3cc(Cl)ccc3c(Nc3ccc(O)cc3)c2c1`, the growth in the assay with SK-MEL-2 melanoma is 110%; with EKVX NSCLC, 94.5%; in the assay with SN12C renal it was 67.2%; with UO-31 renal, 62.1%; in the assay on TK-10 renal, 88%; with ACHN renal, 66.6%. For the same molecule, the growth is 71.5% in the assay on CAKI-1 renal; 57.2% in the assay with A498 renal; 23.9% with CCRF-CEM leukemia; 9.49% (active) in the assay on MOLT-4 leukemia; -22.2% (active) with SR leukemia; 68.6% with RPMI-8226 leukemia. The growth with OVCAR-8 ovarian is 68.5%; with OVCAR-5 ovarian, 104%; in the assay on OVCAR-4 ovarian, 90.4%; in the assay with SK-OV-3 ovarian, 93.3%; with IGROV1 ovarian, 71.3%; in the assay on OVCAR-3 ovarian, 83%. Moreover, the figures for the growth in the assay on HS 578T breast and with NCI/ADR-RES ovarian were 76.2% and 71.2%, respectively.
Regarding `CC(C)C1=NOC(=O)C1=Cc1cn(-c2ccccc2)nc1-c1cccc([N+](=O)[O-])c1`, the growth in the assay with SK-MEL-2 melanoma was 101%; with EKVX NSCLC it was 99.3%; with SN12C renal it was 78.3%; in the assay on UO-31 renal it was 74.3%; with TK-10 renal, 89.5%; in the assay with ACHN renal, 99.2%. For the same molecule, the growth in the assay on CAKI-1 renal was 64.6%; with A498 renal it was 76.3%; in the assay with CCRF-CEM leukemia it was 2.68% (active); in the assay with MOLT-4 leukemia, 3.44% (active); in the assay with SR leukemia, -20.9% (active); in the assay on RPMI-8226 leukemia, -26.8% (active). For the same molecule, the growth in the assay on OVCAR-8 ovarian was 58%; in the assay with OVCAR-5 ovarian, 106%; with OVCAR-4 ovarian it was 103%; in the assay on SK-OV-3 ovarian, 117%; in the assay with IGROV1 ovarian, 70.4%; in the assay with OVCAR-3 ovarian, 89.3%. Besides, the growth in the assay on HS 578T breast was 29.7%; in the assay with NCI/ADR-RES ovarian it was 97%.
